Compounds with a hit are over-represented: about 2.9% of the library has one in this group of screens.
KLK7 zymogen act = proKLK7 (human) activation, primary screen. P49862. purified proKLK7, EDANS-DABCYL substrate fluorescence; 100% is mature enzyme control, 0% vehicle. activation, % at 7 µM. 370,000 compounds, 0.9% hits. AID 652039;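 active = activation above the mean of all tested compounds plus 3 SD, computed per campaign excluding outliers beyond control limits, cut at about 13% in these data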
ADAM17 inh = inhibits human ADAM17; inhibition, % at 6.95 µM; recombinant ADAM17, EDANS/DABCYL FRET peptide cleavage; 370,000 compounds, 0.83% hits; P78536;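 active = inhibition above the mean of compounds lying between control limits plus 3 SD, set per campaign, cut at about 8.5% in these data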
PLC-gamma1 inh = blocks human PLC-gamma1 enzyme activity | purified PLC-gamma1, fluorogenic substrate, fluorescence | AID 720700 | 370,000 compounds, 0.84% hits | inhibition, % at 12.2 µM; in the data active = inhibition above about 9.5%
PLC-beta3 inh = blocks human PLC-beta3 enzyme activity; inhibition, % at 12.2 µM; Purified PLC-beta3, fluorogenic substrate, fluorescence; AID 720704; 370,000 compounds, 0.18% hits; Q01970
ADAM10 inh = inhibitors of human ADAM10; O14672; recombinant ADAM10, EDANS/DABCYL FRET peptide cleavage, 3 h; inhibition, % at 7 µM; 370,000 compounds, 0.62% hits;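 active = inhibition above a per-campaign cutoff equal to the mean of compounds falling between control-based bounds plus 3 SD, cut at about 20% in these data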
ADAM10 counter = ADAM10 inhibition, counter-screen for ADAM17 exosite hits; shares compounds with ADAM17 inh; recombinant ADAM10, EDANS/DABCYL FRET peptide cleavage, 3 h; inhibition, % at 6.95 µM; 2,900 compounds, 47% hits; AID 743256;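 active = mean inhibition over the triplicate runs exceeds the activity threshold set in the earlier primary screen, cut at about 20% in these data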
ADAM17 confirm = human ADAM17 inhibition, confirmation | 2,900 compounds, 65% hits | inhibition, % at 6.95 µM | shares compounds with ADAM17 inh | recombinant ADAM17, EDANS/DABCYL QFRET peptide cleavage;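 active = mean inhibition across replicates above the hit cutoff set in the primary screen, cut at about 8.5% in these data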
PLCgamma1 ctr = PLC-gamma1 inhibition, counter-screen for PLC-beta3 hits; shares compounds with PLC-gamma1 inh; purified PLC-gamma1, fluorogenic substrate, fluorescence; inhibition, % at 12.3 µM; 3,300 compounds, 3.1% hits; in the data active = inhibition above about 9.5%
PLCb3 confirm = human PLC-beta3 inhibition, confirmation; shares compounds with PLC-gamma1 inh; purified PLC-beta3, fluorogenic substrate fluorescence; inhibition, % at 12.3 µM; 3,300 compounds, 1% hits; AID 743261
Large screens that a line does not name were inactive (follow-up assays come after a bar, where shown). Cut-off read from the data, not from the text of the source, unless noted: active = inhibition above about 11%; inactive = the rest.

CCC(C)Sc1cc(C)c(C#N)c2nc3ccccc3n12 (stereo unspecified)	none
Cc1ccc(C(=O)NCCCN2CCOCC2)c(Cl)c1	none
COc1ccc(OC)c(NC(=O)CCC(=O)Nc2nnc(C(C)C)s2)c1	ADAM17 inh 11.8, PLC-gamma1 inh 12.4 | ADAM10 counter inactive | ADAM17 confirm inactive | PLCgamma1 ctr inactive | PLCb3 confirm inactive
Cc1cc(C)cc(OCC(=O)Nc2ccccc2N2CCCCC2)c1	none
COc1ccc(NC(=O)Nc2ccc3c(c2)CC(=O)N([C@H](C)CO)C[C@H](C)[C@H](CN(C)Cc2ccc(C(=O)O)cc2)O3)cc1	ADAM17 inh 9.0 | ADAM10 counter inactive | ADAM17 confirm inactive
CC12CCC(C(=O)Nc3cc(Cl)ccc3Cl)(C/C1=N\O)C2(C)C (stereo unspecified)	none
CS(=O)(=O)N1CCN(c2ccc(NC(=O)C(c3ccccc3)c3ccccc3)cc2)CC1	ADAM17 inh 13.4, PLC-gamma1 inh 9.6 | ADAM10 counter inactive | ADAM17 confirm inactive | PLCgamma1 ctr inactive | PLCb3 confirm inactive
Cc1cccc2cc(CN(Cc3cccnc3)C(=O)c3ccccc3F)c(Cl)nc12	none
COc1ccc(NC(=O)C(=O)NCCC2CCCCN2S(=O)(=O)c2ccccc2)cc1 (stereo unspecified)	none
CNC(=O)C1CC(=O)N/C(=N/N=C(\C)c2cccs2)S1 (stereo unspecified)	ADAM17 inh 10.0, PLC-beta3 inh 11.5 | ADAM10 counter inactive | ADAM17 confirm 13.5 | PLCgamma1 ctr inactive | PLCb3 confirm inactive
c1ccc2c(N3CCCCC3)nc(N3CCCC3)nc2c1	none
COc1ccc(C(=S)N2CCN(c3ccccc3C)CC2)cc1	ADAM17 inh 9.4, PLC-gamma1 inh 13.3 | ADAM10 counter inactive | ADAM17 confirm inactive | PLCgamma1 ctr inactive | PLCb3 confirm inactive
O=C(O)c1cc([N+](=O)[O-])ccc1-c1ccc([N+](=O)[O-])cc1C(=O)O	ADAM17 inh 9.4, PLC-gamma1 inh 20.1, PLC-beta3 inh 12.4 | ADAM10 counter inactive | ADAM17 confirm inactive | PLCgamma1 ctr inactive | PLCb3 confirm inactive
CCOC(=O)c1c(NC(=S)NCc2ccccc2)sc2c1CCN(C(=O)OCC)C2	none
COc1cc(-c2nc(-c3ccc4c(c3)-c3ccccc3S4(=O)=O)c(-c3ccccc3)[nH]2)cc(OC)c1O	ADAM17 inh 8.8 | ADAM10 counter inactive | ADAM17 confirm 14
C=CCNC(=S)NNC(=O)c1ccc(C)c(Cl)c1	ADAM17 inh 11.9, PLC-gamma1 inh 13.2 | ADAM10 counter inactive | ADAM17 confirm inactive | PLCgamma1 ctr inactive | PLCb3 confirm inactive
CCOc1ccc(S(=O)(=O)N2CCCC(C(=O)NCC3CCCO3)C2)cc1 (stereo unspecified)	none
COc1ccc(Cn2cc(F)c(=O)n(CCC(C)C)c2=O)cc1[N+](=O)[O-]	ADAM17 inh 9.8, PLC-gamma1 inh 13.0 | ADAM10 counter inactive | ADAM17 confirm inactive | PLCgamma1 ctr inactive | PLCb3 confirm inactive
Cc1ccc(Nc2nc(Nc3ccc(C)cc3)nc(SC3=NCCS3)n2)cc1	ADAM17 inh 9.8, PLC-gamma1 inh 15.5 | ADAM10 counter 20.4 | ADAM17 confirm 11.8 | PLCgamma1 ctr inactive | PLCb3 confirm inactive
CC(C)c1c(C(=O)N/N=C/c2ccc(C(F)(F)F)cc2)nnn1-c1nonc1N	ADAM17 inh 9.8 | ADAM10 counter 22 | ADAM17 confirm 14
Cc1ccc(-n2nnnc2CNC(=O)C2CC(=O)N(c3ccccc3)C2)cc1C (stereo unspecified)	ADAM17 inh 9.4, PLC-gamma1 inh 13.4 | ADAM10 counter inactive | ADAM17 confirm inactive | PLCgamma1 ctr inactive | PLCb3 confirm inactive
O=C(CC1SC(=Nc2ccccc2)N(CCO)C1=O)Nc1ccccc1 (stereo unspecified)	none
Cc1ncc([N+](=O)[O-])n1CC(=O)N/N=C/c1ccccc1F	ADAM17 inh 9.9, PLC-beta3 inh 11.1 | ADAM10 counter inactive | ADAM17 confirm inactive | PLCgamma1 ctr inactive | PLCb3 confirm inactive
CCOc1ccc(NC(=O)CN(C)C(=O)CCc2ccccc2Cl)cc1OCC	none
CS(=O)(=O)N1CCN(c2ccccc2NC(=S)NC(=O)c2cccs2)CC1	none
Cc1ccc2ncnc(NCCCN3CCOCC3)c2c1	none
CN1CCN(C(=O)/C(=C/c2ccccc2)c2ccccc2)CC1	ADAM17 inh 8.7, PLC-gamma1 inh 9.8 | ADAM10 counter inactive | ADAM17 confirm inactive | PLCgamma1 ctr inactive | PLCb3 confirm inactive
c1ccc(-c2nnc(-c3c[nH]c4ccccc34)nc2-c2ccccc2)cc1	ADAM17 inh 8.7 | ADAM10 counter inactive | ADAM17 confirm 8.8
Nc1c(Cl)ncnc1NCc1cccnc1	none
CN1CCN(C(=O)c2ccc(-c3ccc(F)c(F)c3)c3ccoc23)CC1	none
CC(C)(C)c1cc(C(=O)CCN2CCOCC2)cc(C(C)(C)C)c1O	ADAM17 inh 9.4, PLC-gamma1 inh 12.6 | ADAM10 counter inactive | ADAM17 confirm inactive | PLCgamma1 ctr inactive | PLCb3 confirm inactive
CN(C)C(CNC(=O)CCNC(=O)c1ccccc1Cl)c1ccco1 (stereo unspecified)	none
CC1(C)CC(=O)C=C(Nc2ccccc2N)C1	none
COc1ccccc1N1CCN(C2CCCN(C(=O)CCc3cnccn3)C2)CC1 (stereo unspecified)	none
O=C(CC1SC(=Nc2ccccc2)N(CCc2c[nH]c3ccccc23)C1=O)Nc1ccccc1F (stereo unspecified)	ADAM17 inh 9.9, PLC-beta3 inh 13.4 | ADAM10 counter 24.4 | ADAM17 confirm 12.8 | PLCgamma1 ctr inactive | PLCb3 confirm inactive
Cc1cc(Cl)ccc1OCc1n[nH]c(=S)n1C1CCCCC1	ADAM17 inh 9.3 | ADAM10 counter 30 | ADAM17 confirm 11
CCOC(=O)CSc1nnc([C@H](C)NC(=O)OC(C)(C)C)o1	none
COc1ccc(OC(C)C(=O)Nc2cccc(F)c2)cc1 (stereo unspecified)	none
CC1(C)CC(=O)/C(=C(\O)CCCN2C(=O)c3ccccc3C2=O)C(=NCCO)C1	none
Cc1cc(OCC(=O)OCC(=O)NCc2ccc3c(c2)OCO3)ccc1Cl	ADAM17 inh 10.8, PLC-gamma1 inh 10.1 | ADAM10 counter inactive | ADAM17 confirm 9.1 | PLCgamma1 ctr inactive | PLCb3 confirm inactive
C[C@@H]1CC[C@]2(O[C@H](CCO)C[C@@H](O)[C@@H]2O)O1	ADAM17 inh 8.8 | ADAM10 counter inactive | ADAM17 confirm inactive

Source: PubChem BioAssay (The Scripps Research Institute Molecular Screening Center)
